From PubChem BioAssay
Active and inactive are the calls of the source.

Legend:
[1] = small molecules captured by biotinylated probe aFSTL3 – biochemical, small-molecule microarray, fluorescence 635/667, stem cell growth factor project, primary screen (AID 1064); conditions: higher = more signal;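 also: measures binding of the biotinylated anti-FSTL3 antibody to printed compounds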
[2] = binders from COS7 lysate, DM2A8 probe, primary screen, torsin A project, cell lysate, small-molecule microarray, fluorescence 635/667 (AID 1065); conditions: higher = more signal, COS7 lysate expressing mutant human TOR1A
[3] = small molecules captured by biotinylated probe aFGF2 – biochemical, small-molecule microarray, fluorescence 635/667, stem cell growth factor project, primary screen (AID 1067); conditions: higher = more signal;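 also: measures binding of biotinylated aFGF2 protein to printed compounds on slides; z-score merges feature fluorescence and signal-to-noise across triplicate slides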
[4] = small molecules captured by biotinylated probe aFGF10 – biochemical, small-molecule microarray, fluorescence 635/667, stem cell growth factor project, primary screen (AID 1071); conditions: higher = more signal;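 also: score merges 667 nm spot intensity and signal to noise from triplicate slides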
[5] = target: Neurogenic locus notch homolog protein 2 (Homo sapiens) (UniProt Q04721); assay: small molecules binding Notch2 protein – biochemical, small-molecule microarray, 635 nm fluorescence, stem cell growth factors, primary screen (AID 1073); conditions: higher = more signal
Sequence of Neurogenic locus notch homolog protein 2 (Homo sapiens) (Q04721 whole entry, looked up, canonical isoform): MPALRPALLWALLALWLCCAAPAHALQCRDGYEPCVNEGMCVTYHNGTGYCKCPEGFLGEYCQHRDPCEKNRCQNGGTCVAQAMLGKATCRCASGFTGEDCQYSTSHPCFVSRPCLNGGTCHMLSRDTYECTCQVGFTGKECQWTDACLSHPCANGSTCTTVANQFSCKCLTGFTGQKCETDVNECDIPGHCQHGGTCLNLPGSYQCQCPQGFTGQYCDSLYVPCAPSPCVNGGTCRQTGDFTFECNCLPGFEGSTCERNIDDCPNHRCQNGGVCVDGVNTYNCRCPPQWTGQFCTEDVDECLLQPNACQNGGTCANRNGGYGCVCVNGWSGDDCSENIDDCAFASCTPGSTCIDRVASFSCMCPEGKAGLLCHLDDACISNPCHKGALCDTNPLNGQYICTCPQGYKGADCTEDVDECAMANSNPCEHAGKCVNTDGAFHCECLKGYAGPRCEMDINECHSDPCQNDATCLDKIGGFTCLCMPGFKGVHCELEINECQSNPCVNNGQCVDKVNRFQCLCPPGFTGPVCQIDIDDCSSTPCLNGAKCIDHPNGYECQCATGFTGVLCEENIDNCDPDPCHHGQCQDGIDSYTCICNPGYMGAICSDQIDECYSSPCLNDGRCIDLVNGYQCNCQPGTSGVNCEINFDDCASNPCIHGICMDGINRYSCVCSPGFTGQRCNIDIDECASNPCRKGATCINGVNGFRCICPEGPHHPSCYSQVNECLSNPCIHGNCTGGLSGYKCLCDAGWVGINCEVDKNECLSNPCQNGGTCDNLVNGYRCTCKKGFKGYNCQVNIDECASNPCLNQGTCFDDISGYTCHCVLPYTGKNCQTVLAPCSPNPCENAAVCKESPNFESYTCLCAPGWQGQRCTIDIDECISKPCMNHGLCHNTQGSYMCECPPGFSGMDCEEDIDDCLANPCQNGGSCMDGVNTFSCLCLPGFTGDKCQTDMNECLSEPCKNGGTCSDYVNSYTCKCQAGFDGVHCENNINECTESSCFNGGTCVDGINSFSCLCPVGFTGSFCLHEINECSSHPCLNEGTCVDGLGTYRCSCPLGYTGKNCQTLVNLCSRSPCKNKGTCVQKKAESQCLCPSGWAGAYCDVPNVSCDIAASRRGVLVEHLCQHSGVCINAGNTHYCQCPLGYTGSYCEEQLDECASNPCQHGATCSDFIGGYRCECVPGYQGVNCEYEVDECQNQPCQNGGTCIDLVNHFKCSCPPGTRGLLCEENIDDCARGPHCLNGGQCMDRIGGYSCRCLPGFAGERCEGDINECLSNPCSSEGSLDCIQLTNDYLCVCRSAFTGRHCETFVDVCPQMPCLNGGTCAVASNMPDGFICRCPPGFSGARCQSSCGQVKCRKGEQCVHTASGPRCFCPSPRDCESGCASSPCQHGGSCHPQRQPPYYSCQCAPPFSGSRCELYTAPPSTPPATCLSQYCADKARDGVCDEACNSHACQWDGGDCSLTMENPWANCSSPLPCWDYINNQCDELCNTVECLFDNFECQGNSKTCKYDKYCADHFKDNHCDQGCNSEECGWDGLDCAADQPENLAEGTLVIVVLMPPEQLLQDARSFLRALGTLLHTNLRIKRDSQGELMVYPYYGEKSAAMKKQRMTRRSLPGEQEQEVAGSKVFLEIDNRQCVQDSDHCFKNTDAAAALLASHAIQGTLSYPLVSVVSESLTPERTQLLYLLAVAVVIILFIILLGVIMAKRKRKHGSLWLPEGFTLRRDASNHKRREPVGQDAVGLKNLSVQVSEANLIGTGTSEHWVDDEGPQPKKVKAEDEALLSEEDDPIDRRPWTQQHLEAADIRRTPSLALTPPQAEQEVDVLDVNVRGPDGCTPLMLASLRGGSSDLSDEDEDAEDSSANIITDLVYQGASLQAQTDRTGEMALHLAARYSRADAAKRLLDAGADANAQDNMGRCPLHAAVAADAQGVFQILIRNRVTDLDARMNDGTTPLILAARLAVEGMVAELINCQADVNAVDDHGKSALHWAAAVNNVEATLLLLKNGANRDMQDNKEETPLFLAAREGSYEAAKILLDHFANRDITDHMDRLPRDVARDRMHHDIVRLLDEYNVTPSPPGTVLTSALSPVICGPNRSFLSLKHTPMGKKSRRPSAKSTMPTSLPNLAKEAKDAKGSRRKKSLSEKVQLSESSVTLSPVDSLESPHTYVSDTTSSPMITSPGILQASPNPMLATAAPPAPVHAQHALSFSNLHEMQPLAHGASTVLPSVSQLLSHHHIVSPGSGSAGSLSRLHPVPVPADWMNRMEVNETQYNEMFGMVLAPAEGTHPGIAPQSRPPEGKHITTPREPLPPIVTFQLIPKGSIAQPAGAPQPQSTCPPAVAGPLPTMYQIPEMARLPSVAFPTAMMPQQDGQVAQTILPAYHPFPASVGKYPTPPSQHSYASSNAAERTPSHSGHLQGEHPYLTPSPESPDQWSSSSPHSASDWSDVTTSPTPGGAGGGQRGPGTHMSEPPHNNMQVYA

[6] = target: Pro-neuregulin-1, membrane-bound isoform (Homo sapiens) (UniProt Q02297); assay: small molecules binding neuregulin-1 protein – biochemical, small-molecule microarray, fluorescence 635/667, psychiatric disease protein project, primary screen (AID 1075); conditions: NRG1 binding, 635 nm fluorescence, higher = more signal;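 also: score combines 667 nm spot fluorescence with signal to noise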
Sequence of Pro-neuregulin-1, membrane-bound isoform (Homo sapiens) (Q02297 whole entry, looked up, the tested form may be a part, canonical isoform): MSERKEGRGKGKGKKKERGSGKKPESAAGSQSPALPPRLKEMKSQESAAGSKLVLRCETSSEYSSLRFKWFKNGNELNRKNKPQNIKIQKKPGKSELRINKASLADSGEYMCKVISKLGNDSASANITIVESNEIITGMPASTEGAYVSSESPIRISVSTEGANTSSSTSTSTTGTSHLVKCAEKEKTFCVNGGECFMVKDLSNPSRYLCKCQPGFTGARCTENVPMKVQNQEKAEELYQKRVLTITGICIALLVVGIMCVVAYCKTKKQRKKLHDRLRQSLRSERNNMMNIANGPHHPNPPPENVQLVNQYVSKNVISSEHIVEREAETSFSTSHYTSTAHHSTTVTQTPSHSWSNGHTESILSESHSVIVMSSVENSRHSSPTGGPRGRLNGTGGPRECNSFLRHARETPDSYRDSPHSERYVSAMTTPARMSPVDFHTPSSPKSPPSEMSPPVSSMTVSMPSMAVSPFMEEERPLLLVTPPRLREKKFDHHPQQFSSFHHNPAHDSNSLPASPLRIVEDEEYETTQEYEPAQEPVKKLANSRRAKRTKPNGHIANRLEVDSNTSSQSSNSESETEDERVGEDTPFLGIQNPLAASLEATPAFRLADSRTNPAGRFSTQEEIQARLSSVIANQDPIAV

[7] = system: Neuregulin-1 EGF-like domain; assay: small molecules binding NRG1 EGF domain – biochemical, small-molecule microarray, 635 nm fluorescence, primary screen (AID 1081); conditions: higher = more signal;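 also: binding of the protein to compounds printed on small-molecule microarray slides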
[8] = FRG1 expression reporter modulators in myotubes – cell-based, C2C12 myotubes, firefly/Renilla luciferase, luminescence, FRG1 inhibition for FSHD, primary screen (AID 1084); conditions: FRG1 promoter luciferase, higher = more signal, called active from +8 up or from −8 down
[9] = small molecules captured by biotinylated probe aFST – biochemical, small-molecule microarray, fluorescence 635/667, stem cell growth factor project, primary screen (AID 1086); conditions: higher = more signal;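 also: score merges 667 nm fluorescence with signal-to-noise of each printed compound spot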
[10] = binders of probe aHhip on microarray, primary screen, stem cell growth factor project, biochemical, small-molecule microarray, fluorescence 635/667 (AID 1087); conditions: higher = more signal;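 also: score merges spot fluorescence at 667nm with spot signal to noise ratio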
[11] = system: PRMT1 (protein arginine N-methyltransferase 1); assay: small molecules binding arginine methyltransferase PRMT1 – biochemical, small-molecule microarray, 635 nm fluorescence, primary screen (AID 1088); conditions: higher = more signal;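 also: binding of Prmt1 protein to compounds spotted on small-molecule microarray slides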
[12] = growth effects on S. cerevisiae YJM789 – YJM789 clinical isolate, OD600, 24 h, basal, primary screen (AID 1089); conditions: higher = more signal, called active from +8 up or from −8 down;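 also: growth of clinical yeast isolate S. cerevisiae YJM 789 seeded 1000 cells per well; test concentration not given here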
[13] = S. pombe growth modifiers, basal conditions – strain 972, OD600, 24 h, no modulator, primary screen (AID 1090);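 also: basal condition with compound alone and no growth modifier present; test concentration not given here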; conditions: S. pombe 972 growth, higher = more signal, called active from +8 up or from −8 down
[14] = budding yeast growth modifiers under rapamycin – strain BY4716, OD600, 96 h, primary screen (AID 1091); also: test concentration not given here; conditions: S. cerevisiae BY4716 + rapamycin, higher = more signal, called active from +8 up or from −8 down
[15] = target: Torsin-1A-interacting protein 2 (Homo sapiens) (UniProt Q8NFQ8); assay: small molecules binding lysate-expressed LULL1 – cell lysate, human LULL1 lysate, 635/667 nm fluorescence, primary screen (AID 1092); conditions: small-molecule microarray, hLULL1 lysate binding, 635 nm fluorescence; higher = more signal;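 also: probe is lysate of COS7 cells overexpressing human LULL1; score merges per-feature 667 nm fluorescence with signal-to-noise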
Sequence of Torsin-1A-interacting protein 2 (Homo sapiens) (Q8NFQ8 whole entry, looked up): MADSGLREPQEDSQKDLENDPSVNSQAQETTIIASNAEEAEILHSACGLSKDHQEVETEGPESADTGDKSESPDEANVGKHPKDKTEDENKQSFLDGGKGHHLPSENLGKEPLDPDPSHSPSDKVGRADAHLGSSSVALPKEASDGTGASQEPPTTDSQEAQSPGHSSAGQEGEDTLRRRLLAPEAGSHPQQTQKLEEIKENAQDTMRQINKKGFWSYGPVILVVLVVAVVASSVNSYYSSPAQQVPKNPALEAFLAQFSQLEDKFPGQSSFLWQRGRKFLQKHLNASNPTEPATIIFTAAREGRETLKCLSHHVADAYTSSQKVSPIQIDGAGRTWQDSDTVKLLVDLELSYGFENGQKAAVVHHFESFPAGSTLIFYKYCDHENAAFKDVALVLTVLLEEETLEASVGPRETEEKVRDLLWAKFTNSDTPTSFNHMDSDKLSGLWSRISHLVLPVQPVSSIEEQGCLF

[16] = optical density change of DRC41 E. coli – strain DRC41, OD650, 24 h, E. coli filamentation project, primary screen (AID 1093);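 also: MC1000 strain lacking acrAB efflux and sulA so SOS filamentation is blocked; test concentration not given here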; conditions: E. coli DRC41 growth, higher = more signal, called active from +8 up or from −8 down
[17] = probe aLefty2 binding to arrayed compounds – biochemical, biotinylated probe, 635/667 nm fluorescence, primary screen (AID 1094); conditions: small-molecule microarray, higher = more signal;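 also: score merges spot fluorescence near 667 nm with spot signal-to-noise ratio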
[18] = system: Noggin (protein binding on small-molecule microarray); assay: small molecules binding Noggin protein – biochemical, 635/667 nm fluorescence, primary screen (AID 1095); conditions: 635 nm fluorescence, higher = more signal;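 also: score merges 667 nm feature fluorescence with signal to noise over triplicate slides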
[19] = target: Neurogenic locus notch homolog protein 3 (Homo sapiens) (UniProt Q9UM47); assay: small molecules binding NOTCH3 protein – biochemical, 635/667 nm fluorescence, primary screen (AID 1096); conditions: small-molecule microarray, 635 nm fluorescence, higher = more signal
[20] = probe aEGFR binding to arrayed compounds – biochemical, biotinylated probe, 635/667 nm fluorescence, primary screen (AID 1097); conditions: small-molecule microarray, higher = more signal;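 also: probe is a biotinylated anti-EGFR antibody binding compounds printed on slides; score combines fluorescence near 667 nm and signal to noise of each spot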

| Compound | composite z-score [1] | composite z-score [2] | composite z-score [3] | composite z-score [4] | composite z-score [5] | composite z-score [6] | composite z-score [7] | z-score [8] | composite z-score [9] | composite z-score [10] | composite z-score [11] | z-score [12] | z-score [13] | z-score [14] | composite z-score [15] | z-score [16] | composite z-score [17] | composite z-score [18] | composite z-score [19] | composite z-score [20] |
| --- | --- | --- | --- | --- | --- | --- | --- | --- | --- | --- | --- | --- | --- | --- | --- | --- | --- | --- | --- | --- |
| C=C(C(=O)CC[C@@H](OC(=O)c1cccnc1)c1ccc(CO)o1)C(C)C | -0.35 | 0.328 | -0.019 | 0.715 | 0.29 | 1.08 | 0.592 | 0.305 (inactive) | 0.337 | 0.0373 | 1.54 | 0.813 (inactive) | -0.485 (inactive) | -0.0796 (inactive) | 1.97 | -0.601 (inactive) | -0.0415 | 1.53 | 1.14 | -0.0697 |
| O=C1OCC=C[C@H]2OC34C=CCN(CCN5CCOCC5)C(=O)[C@H]3N(CCCCCCO)C(=O)[C@@H]4[C@@H]12 (stereo not given in full) | -0.142 | 0.108 | -0.0785 | 0.0266 | -0.157 | 2.07 | 1.27 | 1.69 (inactive) | 0.334 | -0.364 | 0.171 | -1.4 (inactive) | -1.1 (inactive) | -0.918 (inactive) | 2.87 | -0.608 (inactive) | -0.0009 | 0.0056 | -0.0123 | 0.0792 |
| CN1C(=O)C2C=CC(C(O)C3=C[C@H]4C[C@@H](C3)C4(C)C)N(Nc3ccc([N+](=O)[O-])cc3[N+](=O)[O-])C2C1=O (stereo not given in full) | 0.574 | 0.156 | 0.15 | 0.733 | 1.66 | 1.51 | 1.33 | 0.0285 (inactive) | 0.642 | 0.0826 | 1.49 | 1.07 (inactive) | 0.595 (inactive) | 1.96 (inactive) | 3.28 | -0.43 (inactive) | 0.256 | 0.0179 | 1.02 | 0.213 |
| O=C(CS)NCCCCCCNC(=O)[C@H]1C[C@H]2C(=O)N3CCC[C@H]3C(=O)N2[C@H]1c1ccc(O)cc1 | 0.112 | -0.0248 | -0.0759 | -0.15 | -0.183 | 0.883 | 1.31 | 1.04 (inactive) | 0.416 | 0.0749 | 1.42 | -0.637 (inactive) | 0.0932 (inactive) | 0.369 (inactive) | 2.22 | -0.506 (inactive) | -0.0845 | 1.21 | 0.905 | -0.208 |
| C=CCC(OC(C)=O)[C@@H]1[C@@H](N(Cc2ccc(-c3ccccc3)cc2)C(=O)c2ccc(C)cc2)c2cc(OCCCO)ccc2N1C(=O)Cc1ccc(OC)cc1 (stereo not given in full) | -0.0305 | 0.0667 | -0.078 | 0.27 | -0.0045 | -0.369 | -0.453 | -1.32 (inactive) | 0.255 | -0.0994 | 1.1 | -2.3 (inactive) | -1.13 (inactive) | -0.713 (inactive) | 0.178 | 1.26 (inactive) | -0.166 | 0.0438 | 0.338 | -0.109 |
| COc1ccc([Si](C)(C)[C@H]2[C@H](CC(=O)N3CCC[C@H]3CO)O[C@@]3(C(=O)N(c4ccccc4)c4ccccc43)[C@@H]2C)cc1 | -0.371 | 0.509 | -0.17 | 0.134 | -0.568 | 0.0644 | 1.05 | -1.74 (inactive) | 0.0963 | -0.261 | 0.258 | -1.85 (inactive) | -0.841 (inactive) | -1.27 (inactive) | 0.958 | 2.45 (inactive) | -0.0651 | 0.285 | 0.125 | -0.15 |
| CC(C)C(O)C1C=CC2C(=O)N(C)C(=O)C2N1N1CCCCC1 (stereo not given) | -0.201 | -0.145 | -0.0412 | 0.651 | 1.51 | 0.856 | 1.24 | 0.554 (inactive) | 0.772 | -0.0391 | 0.594 | 0.252 (inactive) | 0.891 (inactive) | -0.199 (inactive) | 3.58 | -1.46 (inactive) | 0.169 | 0.315 | 0.217 | 0.0635 |
| O=C1NC(=O)C2C1C=CC(C(O)c1cccs1)N2Nc1ccccn1 (stereo not given) | 0.151 | -0.133 | 0.0094 | 0.692 | 1.14 | 0.689 | 0.877 | 0.304 (inactive) | 0.282 | -0.188 | 0.394 | 0.378 (inactive) | -0.31 (inactive) | 0.206 (inactive) | 1.12 | -0.248 (inactive) | 0.305 | 0.0671 | 0.242 | 0.119 |
| CCCCCCC#C[Si](O[C@H](c1ccccc1)c1cn([C@H](C)c2ccccc2)nn1)(C(C)C)C(C)C | -0.0028 | 0.247 | -0.083 | 0.291 | 0.315 | 0.114 | -0.333 | -0.532 (inactive) | -0.495 | 0.0147 | 0.789 | -0.285 (inactive) | 0.994 (inactive) | -0.0401 (inactive) | 0.828 | 1.33 (inactive) | -0.211 | 0.476 | 0.579 | -0.099 |
| [N-]=[N+]=NCc1ccccc1[C@H]1OC(c2ccc(OCCCO)cc2)=N[C@@]1(Cc1ccccc1)C(=O)NCC(O)CO (stereo not given in full) | 0.835 | 0.768 | -0.127 | 0.407 | 0.641 | 1.65 | 0.565 | -0.0633 (inactive) | 0.1 | -0.146 | 1.25 | -0.286 (inactive) | 0.669 (inactive) | -1.22 (inactive) | 3.5 | 0.203 (inactive) | 0.102 | -0.116 | -0.046 | 0.0073 |
